Results as given in PubChem BioAssay AID652065 (The Scripps Research Institute Molecular Screening Center, 2013).
About 3,000 (70%) of roughly 4,300 compounds were called active. So high a share suggests a set chosen from earlier hits. These entries were drawn from the full list. Values without a mark were called inactive.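 Rule for the calls: active = inhibition above a per-plate cutoff, the mean inhibition of sample wells plus 3 SD (cut at about 35% in these data); inactive = the rest.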

assay: small molecules binding CAG repeat RNA – biochemical, fluorescence, confirmation (AID 652065); settings: r(CAG) RNA repeat, TO-PRO-1 dye displacement fluorescence; at 3 µM; stronger effect = higher value;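 note: loss of TO-PRO-1 fluorescence as compound displaces dye from 1x1 AA loop RNA; 0% = DMSO only wells and 100% = 100 µM mitoxantrone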

SMILES | inhibition
CC/C(=N\NC(=O)c1ccccc1O)c1c(O)n(Cc2ccccc2)c(=O)[nH]c1=O | 75.3% (active)
O=C1NC(=O)N(Cc2ccco2)C(=O)/C1=C\c1ccc(-c2ccc(F)cc2)o1 | 20.4%
O=C1CC(=O)N(Cc2ccccc2)C(=O)N1CCCCCCN1C(=O)CC(=O)N(Cc2ccccc2)C1=O | 54.7% (active)
COc1ccc(N2C(=O)/C(=C/c3ccco3)C(=O)NC2=S)cc1 | 87% (active)
O=C1NC(=O)N(c2ccccc2)C(=O)/C1=C/c1ccc([N+](=O)[O-])s1 | 61.7% (active)
COc1ccc2c(c1)[C@@]13CCCCC1[C@@H](C2)NCC3 (some centres not stated) | -0.72%
COc1cccc(N2C(=O)NC(=O)/C(=C\c3ccc([N+](=O)[O-])s3)C2=O)c1 | 48% (active)
